Assay type in all cases: functional
Test [1] concerns the target Solute carrier family 2, facilitated glucose transporter member 1 (Homo sapiens) (UniProt P11166). Nature of the test: ST_JUDE_LEISH: Cytotoxicity at 2uM final concentration against transgenic Leishmania Mexicana promastigotes LmGLUT1 that are glucose transport deficient and complemented with the human glucose transporter GLUT1. Activity is measured by DNA content using SYBR green in vitro.

The target of test [2] is Hexose transporter 1 (Plasmodium falciparum) (UniProt O97467). The test can be described thus: ST_JUDE_LEISH: Cytotoxicity at 2uM final concentration against transgenic Leishmania Mexicana promastigotes LmPfHT that are glucose transport deficient and complemented with the Plasmodium falciparum hexose transporter. Activity is measured by DNA content using SYBR green in vitro.

Test [3] has as its target Glucose transporter (Leishmania mexicana) (UniProt O61059). Nature of the test: ST_JUDE_LEISH: Cytotoxicity at 2uM final concentration against transgenic Leishmania Mexicana promastigotes LmGT2 that are glucose transport deficient and complemented with the L. Mexicana glucose transporter 2. Activity is measured by DNA content using SYBR green in vitro.

The structures appear in SMILES notation.

Solute carrier family 2, facilitated glucose transporter member 1 (Homo sapiens), sequence (P11166 whole entry): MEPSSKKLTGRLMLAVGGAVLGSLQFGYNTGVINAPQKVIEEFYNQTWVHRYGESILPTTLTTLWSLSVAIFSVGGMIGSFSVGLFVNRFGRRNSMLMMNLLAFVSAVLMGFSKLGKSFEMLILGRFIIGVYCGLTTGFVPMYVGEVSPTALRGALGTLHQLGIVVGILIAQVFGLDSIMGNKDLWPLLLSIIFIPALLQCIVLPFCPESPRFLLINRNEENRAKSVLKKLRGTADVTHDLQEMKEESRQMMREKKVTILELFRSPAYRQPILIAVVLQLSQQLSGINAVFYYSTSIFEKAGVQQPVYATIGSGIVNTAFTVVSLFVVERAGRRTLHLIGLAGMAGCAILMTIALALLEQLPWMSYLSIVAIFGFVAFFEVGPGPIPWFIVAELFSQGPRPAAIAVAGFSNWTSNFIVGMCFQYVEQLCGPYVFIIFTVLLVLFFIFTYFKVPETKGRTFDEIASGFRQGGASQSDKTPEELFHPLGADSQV

A word on the inhibition: it is the drop in the measured response relative to a control, in per cent. For the molecule `O=C(Nc1ccc(-c2cccc(-c3nc4ccccc4[nH]3)c2)cc1)Nc1ccsc1`, the values for the inhibition in test [1], in test [2] and in test [3] were -0.72%, 4.27% and -0.62%, respectively.
In the same order, the values of `Cc1cc(-c2nc3ccc(C(=O)NCc4ccccc4)cc3n2C2CCN(C(=O)c3ccc(-c4ccccc4)cc3)CC2)ccn1` are 1.02%, -0.07% and 1.94%.
Regarding `COc1ccc2c(=O)c(I)c(C)[nH]c2c1`, the inhibition in test [1] was -1.2%; in test [2], -1.12%; in test [3] it was -3.12%.
Taken in the same sequence, the figures for `COc1ccc(CC(=O)NC(CCCN2CCC3(CC2)OCc2ccccc23)c2ccc(Cl)c(Cl)c2)cc1` (stereo not drawn) were 1.2%, 2.18% and -0.29%.
In the same order, the values of `O=C(Cn1c(SCc2cccc(F)c2F)cc(=O)c2ccccc21)N(CCCn1ccnc1)Cc1ccc(-c2ccc(C(F)(F)F)cc2)cc1` are 3.11%, 1.44% and 2.6%.
In the same order, the values of `CC(C)CNC(=O)c1cncc(-c2ccc(CNCCCc3ccccc3)cc2)c1` are 0.94%, -0.91% and -0.55%.
With `COc1ccc(-c2cc(C(=O)Nc3ccc4[nH]c(-c5ccccc5)nc4c3)[nH]n2)cc1`, the inhibition in test [1] is 13.1%; in test [2] it was 12%; in test [3] it was 14.1%.
Taken in the same sequence, the figures for `c1cc(-c2ccc(CN3CCCCC3)cc2)cc(-c2nc3ccccc3[nH]2)c1` were 1.85%, 0.49% and 0.96%.
Taken in the same sequence, the figures for `COc1cc(C)c(C(O)CNC(C)CCc2ccccc2)cc1C` (stereo not drawn) were 2.16%, 2.83% and -0.47%.
In the same order, the values of `N#Cc1cccc(NC(=O)Nc2ccc(CC(=O)N3CCc4cc(Cl)c(N5CCN(C/C=C/c6ccccc6)CC5)cc43)cc2)c1` are 2.33%, 4.39% and 2.7%.
For `COc1ccc(Oc2ccc(-c3c(O)cc(C)nc3C)cc2)cc1`, the inhibition in test [1] came out at 2.96%; in test [2], 3.75%; in test [3] it was 1.27%.
Taken in the same sequence, the figures for `COc1cc2nc(NCCn3nc(C)cc3C)nc(NCCc3ccccc3)c2cc1OC` were -0.49%, 5.15% and 1.08%.
In the same order, the values of `COc1ccc2c(c1)CCCC2C(C)NCC(O)c1cccc(C(F)(F)F)c1` (stereo not drawn) are 8.86%, 5.98% and 6.3%.
Taken in the same sequence, the figures for `CCCCCCn1c(Sc2ccc(C#N)c([N+](=O)[O-])c2)nnc1-c1ccc(N(C)C)cc1` were 17.6%, 16.1% and 15.3%.
In the case of `COc1ccc(NC(=O)Nc2cc(C)nc3cccnc23)cc1Cn1ccnc1`, the inhibition in test [1] turned out to be 1.73%; in test [2], 1.25%; in test [3] it was 0.47%.
Taken in the same sequence, the figures for `COc1ccc(NC(=O)CSc2nc(-c3ccccc3Cl)ns2)cc1OC` were -0.51%, -0.5% and 2.58%.
Taken in the same sequence, the figures for `CCCCCCN(CCCCCC)CCCCNc1c2ccc(Cl)cc2nc2ccc(OC)cc12` were -3.87%, 0.39% and 0.56%.
As to `O=C(Nc1ccc(Cl)cc1)N[C@H]1CCN(CCCCCNC(=O)C2CC2c2ccc(Cl)c(Cl)c2)C1` (stereo partly drawn), the inhibition was 8.91% in test [1], 6.32% in test [2] and 8.02% in test [3].
Taken in the same sequence, the figures for `C=C[C@]1(C)C[C@@H](OC(=O)CNC[C@@H](O)CN2C[C@H](c3ccnc4ccc(OC)nc34)OC2=O)[C@@]2(C)[C@@H]3C(=O)CC[C@@]3(CC[C@@H]2C)[C@@H](C)[C@@H]1O` were 2.09%, 1.68% and 1.03%.
Taken in the same sequence, the figures for `O=C(/C=C/c1ccccc1Cl)Nc1ccc(Br)c(OCCN2CCN(CCN3CCOCC3)CC2)c1` were 1.48%, 1.38% and 0.88%.
In the same order, the values of `C=CCN(c1ccc(OC)cc1)S(=O)(=O)c1ccc(Cl)c(C(=O)Nc2cccc(C#N)c2)c1` are -1.28%, 4.89% and 4.17%.
As for `CC1CN(c2cnn(C/C=C/c3ccc(NC(=O)c4ccc(Cl)cc4)cc3)c(=O)c2Cl)CC(C)N1` (stereo not drawn), the inhibition in test [1] was -0.22%; in test [2], -0.3%; in test [3] it was -1.49%.
In the same order, the values of `Cc1cccc2nc(-c3ccc(-c4cccc(CN5CCCC5CN)c4)s3)[nH]c12` (stereo not drawn) are 2.06%, -0.2% and -0.03%.
In the same order, the values of `COc1cccc(NC(=O)Nc2ccc(Nc3nc(C)cc(N(C)C)n3)cc2)c1` are 2.46%, 1.22% and -4.92%.
As for `CCOc1cccc(C(=O)Nc2cccc(CN3CCCN(Cc4cccc(O)c4)CC3)c2)c1`, the inhibition in test [1] stood at 4.67%; in test [2], 5.58%; in test [3], 3.26%.
Taken in the same sequence, the figures for `CCc1c[nH]c2c(N(c3ccccc3)S(C)(=O)=O)cc(C(=O)N[C@@H](Cc3ccccc3)[C@H](O)CNC(C)(C)CCCC(C)C)cc12` were 0.74%, 1.65% and 0.18%.
Taken in the same sequence, the figures for `COc1ccccc1C1CC(c2ccc(Br)cc2)=NN1C(=O)c1ccccc1` (stereo not drawn) were 2.83%, 2.02% and 0.92%.
In the same order, the values of `COc1ccc(NC(=O)Nc2cccc(-c3ccncc3)c2)cc1N1CCN(C)CC1` are 6.92%, 7.39% and 7.22%.
As for `CC(C)(C)NCC(O)COc1ccc(Cl)cc1C1=NNC(=O)CC1` (stereo not drawn), the inhibition in test [1] amounted to 1.53%; in test [2], 1.45%; in test [3], 0.82%.
As for `CC1(C)NC(N)=NC(=N)N1OCCCOc1ccccc1Cl`, the figures for the inhibition in test [1], in test [2] and in test [3] were 8.95%, 10% and 12%, respectively.
In the same order, the values of `CCN(CC)CCCC(C)Nc1c(-c2ccc(OC)cc2)cnc2ccccc12` (stereo not drawn) are 2.85%, 3.79% and 0.36%.
In the same order, the values of `CC(C)Cc1ccc(N2CCN(CCCCNC(=O)c3ccc(NC(=O)c4cc(C(F)(F)F)cc(C(F)(F)F)c4)cc3)CC2)cc1` are 0.41%, 1.08% and -0.64%.
Taken in the same sequence, the figures for `COc1ccc2nccc([C@@H](O)CN3CCC(NCc4cc5cc(Cl)ccc5[nH]4)CC3)c2c1` were 12.5%, 28.1% and 2.75%.
For `NCCCCNc1cc(-c2ccnc(Nc3cccc(Cl)c3)n2)ccn1`, the inhibition in test [1] came out at 60.5%; in test [2], 71.8%; in test [3], 76.5%.
In the same order, the values of `FC(F)(F)c1ccc2[nH]c(-c3cccc(-c4ccc(CNCc5cnn(-c6ccccc6)n5)cc4)c3)nc2c1` are -0.1%, 0.61% and 2.19%.
Turning to `CCN(CC)CCN(Cc1ccc(-c2ccc(C(F)(F)F)cc2)cc1)C(=O)Cn1c(CCc2ccc(F)c(F)c2)cc(=O)c2ccccc21`, the inhibition in test [1] turned out to be 7.8%; in test [2], 7.35%; in test [3], 8.28%.
